# From PubChem
# LMNA splice mod: modulators of lamin A splicing; HeLa LMNA splicing GFP/RFP minigene ratio, 48 h; Potency, µM (titrated, usually from 46.1 µM), usual class: inhibitors; 200,000 compounds, 0.01% hits; AID 1487; active = well fitted inhibition curve with a large enough effect in the signal ratio, with a control signal flat, not every such curve was filed as active; inconclusive = small, poorly fitted or top-dose-only effect, or effect the other way, or a change in a side signal; the % refers to the signal ratio
#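 S3 HeLa cells stably expressing lamin A-EGFP splicing minigene plus DsRed2, 600 cells/well, 48 h compound exposure at 37C. Laser-scanning cytometry; analysed as GFP (500-530 nm)/RFP (575-640 nm) total intensity ratio; 0.5% DMSO vehicle.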
# HPGD inh: blocks human HPGD enzyme activity | 150,000 compounds, 4.3% hits | Potency, µM, most hits filed as inhibitors | purified HPGD, NADH fluorescence kinetic, PGE2 substrate | P15428 | AID 894
# Target sequence (P15428 whole entry, looked up): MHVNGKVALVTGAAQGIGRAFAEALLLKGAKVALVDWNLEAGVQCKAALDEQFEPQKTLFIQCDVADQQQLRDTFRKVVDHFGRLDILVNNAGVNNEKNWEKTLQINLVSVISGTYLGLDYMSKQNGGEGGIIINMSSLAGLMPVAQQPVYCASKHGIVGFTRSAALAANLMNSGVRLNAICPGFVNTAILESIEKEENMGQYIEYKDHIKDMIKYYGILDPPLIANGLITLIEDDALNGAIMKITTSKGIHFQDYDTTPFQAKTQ
#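 NADH formation kinetics: reaction with 30 uM PGE2 and 1 mM NAD+ (final), 20 nM enzyme, Tris-HCl pH 8 with Tween 20, after 15 min compound preincubation at room temperature. Fluorescence change, last versus first of five reads.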
# Luc counter: blocks Kinase-Glo luciferase, a counter-screen artifact; Kinase-Glo luciferase, ATP luminescence, 8 min; Potency, µM (series often up to 38.3 µM), hits mostly inhibitors; 200,000 compounds, 0.28% hits; AID 1379; active = well fitted inhibition curve with a large enough effect; inconclusive = small, poorly fitted or top-dose-only effect; also: nearly all actives have a fitted effect of over 60% in size
#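 Inhibition of Kinase-Glo luciferase light generation was assessed at 10 uM ATP in pH 7.2 imidazole buffer, with luminescence measured after eight minutes at ambient temperature.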
# PNC assembly inh: perinucleolar compartment assembly inhibition; 140,000 compounds, 3.1% hits; PC3M PTB-GFP, PNC prevalence imaging, 16 h; stronger effect = lower value; activity change (PNC), negative = inhibition, % at 10 µM;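 active = readout at or below -70, meaning at least 70% loss of cells showing the perinucleolar compartment, a nuclear body marking cancer cells; inconclusive = readout between -30 and a set limit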
#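 PC3M cells stably expressing PTB-GFP, 750–1000 cells/well, treated 16 h at 37 °C with compound (23 nl of library stock), in duplicate. After paraformaldehyde fixation and Hoechst stain, imaged at 20x; PNC prevalence scored by image analysis.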
# ALDH1A1 inh: inhibitors of human aldehyde dehydrogenase 1A1 | Purified ALDH1A1, NADH fluorescence, propionaldehyde substrate | AID 1030 | Potency, µM (titrated, usually from 75.3 µM), most hits filed as inhibitors | P00352 | 220,000 compounds, 7.3% hits
# A number is an active result; i = inactive; ? = inconclusive; nt = no result given; [ ] = remark or other dose. Compounds with a hit are over-represented: about 10% of the library has one in this group of screens. Unless noted, calls follow the shape of the dose curve; as a rule, active = well fitted inhibition curve with a large enough effect (not every such curve was filed as active); inconclusive = small, poorly fitted or top-dose-only effect, or another doubt; inactive = no such curve, though single readings can be large or run the other way.
SMILES,LMNA splice mod,HPGD inh,Luc counter,PNC assembly inh,ALDH1A1 inh
Cc1c(Cl)cccc1Nc1ccccc1C(=O)O,?,14.1µM,i,nt,i
N/C(=N\OC(=O)c1cccs1)c1ccccc1,i,32µM,10µM,i,i
Cc1cc(C)nc(SCC(=O)Nc2ccc(N3CCOCC3)c(Cl)c2)n1,?,i,i,i,22µM
CCOc1ccc(Br)cc1S(=O)(=O)Nc1ccc(Cl)c(S(=O)(=O)N(C)C)c1,?,nt,nt,i,0.355µM
CC(=O)N1CCN(c2ccc(NC(=O)C(C)Oc3ccc(Cl)cc3Cl)cc2)CC1 (centres undefined),i,20µM,i,?,?
Br/C(=N\Nc1nn[nH]n1)c1ccncc1,nt,i,i[7.66 µM],nt,i[13.5 µM]
CCC(C)NC(=O)Cn1c(=O)n(-c2ccc(C)c(C)c2)c(=O)c2c(C)c(C(=O)N(CC)CC)sc21 (centres undefined),i,nt,nt,nt,nt
CCn1c(SCC(=O)Nc2cc3oc4ccccc4c3cc2OC)nnc1-c1cccs1,i,i,i,i,12.6µM
O=C(COC(=O)c1ccc(=O)n(Cc2ccccc2)n1)Nc1ccc2c(c1)OCCO2,i,i,i,i,8.9µM
Cc1cccc(-c2nc(Cn3c(=O)cc(-c4ccccc4)c4c(C)nn(C)c43)c(C)o2)c1,i,nt,nt,nt,nt
COc1ccc(OC)c(CNC(=O)c2ccc3nc(C(C)C)oc3c2)c1,i,nt,nt,nt,nt
COc1cccc(CNC(=O)CSc2nc3ccccc3nc2Cc2ccc(C)cc2)c1OC,i,nt,nt,nt,nt
COc1ccc(-c2nc3c(c4c2C[C@H](c2ccccc2)OC4)CN(C(=O)N[C@@H](C)c2ccccc2)CC3)c(C)c1,i[9.22 µM],i,i[7.66 µM],nt,3.5µM
CCN(CC)c1ccc(/C=N/n2c(=S)[nH]nc(C)c2=O)cc1,i,nt,nt,i,?
Cc1nc(NC2CCCCC2)c2nc(-c3ccccc3)n(CCN3CCCC3)c2n1,nt,?,i,nt,?
Cc1cc2cc(CNC(=O)c3ccc4c(c3)OCO4)ccc2[nH]1,?,20µM,i,?,35µM
CN1CC(=O)N(CC(=O)N2CCC(Cc3ccccc3)CC2)C1=O,i,nt,i,nt,?
Cc1ccc(O)c(C(=O)c2cnn(C(=O)COc3ccc(Cl)cc3)c2)c1,i,i,i,i,1.78µM
CC[C@H](CO)NCCN[C@@H](CC)CO,?,i,i,nt,i
CSCC[C@@H]1NC(=O)C/C=C\[C@@H](C)COC(=O)[C@@H](C)COC1=O,nt,nt,nt,nt,i[13.5 µM]
COC(=O)C/C=C\[C@@H](C)[C@@H](/C=N\O[C@@H]1O[C@H](COC(C)=O)[C@@H](OC(C)=O)[C@H](OC(C)=O)[C@H]1OC(C)=O)NS(=O)(=O)c1ccc(C)cc1,nt,nt,nt,nt,i[13.5 µM]
Cc1ccc2[nH]c(=O)c(CN(CCc3ccccc3)Cc3nnnn3CC3CCCO3)cc2c1 (centres undefined),i,i,i,i,22µM
C[N+](C)(C)CCCSc1nc2ccccc2[nH]1,nt,i,i[7.66 µM],nt,i[13.5 µM]
Cc1ccccc1OCCC(=O)Nc1cccc(S(=O)(=O)Nc2ccccc2Cl)c1,?,i,i,i,i
CCC(C)NC(=O)c1ccc(C(=O)c2ccccc2)cc1 (centres undefined),i,nt,i,nt,?
SMILES,LMNA splice mod,HPGD inh,Luc counter,PNC assembly inh,ALDH1A1 inh
COc1ccc(CN(C(=O)Nc2ccccc2)c2ccccn2)cc1OC,i,nt,nt,nt,nt
COc1ccccc1CNC(=O)CCS(=O)(=O)c1cccc2nonc12,i,i,i,i,18µM
COc1ccc(/C=C2\SC(N3CCc4ccccc4C3)=NC2=O)cc1,i,?,i,?,?
Cc1ccccc1N=CC1=C(O)c2ccccc2C1=O,nt,nt,13µM,nt,?
CC(=O)c1c(N2CCOCC2)nc(=S)n(-c2ccc([N+](=O)[O-])cc2)c1C,i,i,i,-113.4,?
CN1CCN(CC(=O)Nc2cccc3ccccc23)CC1,nt,i,i[7.66 µM],nt,i[13.5 µM]
CCOC(=O)C1CCCN(CC(=O)NC2=Nc3ccccc3N=C(C)C2c2ccccc2)C1 (centres undefined),i,i,i,i,4.5µM
S=c1[nH]cc(-c2ccccc2)n1-c1ccccc1,i,25.1µM,i,i,3.16µM
CCOC(=O)C1CCCN(CC(=O)Nc2cccc(C(C)=O)c2)C1 (centres undefined),?,nt,i,nt,10µM
Cc1cc(NC(=O)c2ccccc2Oc2ccccc2)no1,?,i,i,i,i
Cc1ccc(C)c(NC(=S)NNC(=O)c2cc3c(s2)CCC(C)C3)c1 (centres undefined),i,nt,nt,i,22µM
COc1ccc(N2CC(NC(=O)c3cccs3)CC2=O)cc1OC (centres undefined),i,nt,nt,nt,nt
CCC(CC)C(=O)Nc1cc([N+](=O)[O-])ccc1Cl,i,i,i,-116,i
COc1ccc(N(CC(=O)NCCSCc2ccco2)S(=O)(=O)c2ccc(C)cc2)cc1,i,nt,i,nt,20µM
CCOc1cc(/C=C2\C(=O)N(CCc3ccc(OC)c(OC)c3)C(C)=C2C(=O)OC)ccc1O,i,?,i,i,11µM
CC(=O)c1ccc(NC(=O)CSc2nc(=O)n(Cc3ccccn3)c3c2CCC3)cc1,i,nt,nt,nt,nt
COc1cc2c(cc1OC)CN(C(=O)CCCN1C(=O)c3ccccc3C1=O)CC2,i,i,i,?,?
Fc1cccc(Nc2nc(Cl)nc(Cl)n2)c1,i,nt,i,nt,i
O=C1C2C3C=CC(CC3)C2C(=O)N1/N=C/c1ccc(O)cc1 (centres undefined),i,28µM,i,i,?
C=C(CCC12O[C@H](C(=O)O)[C@@](O)(C(=O)O)[C@](C(=O)O)(O1)[C@H](OC(=O)/C=C/[C@@H](C)C[C@@H](C)CC)[C@H]2O)[C@@H](OC(C)=O)[C@H](C)Cc1ccccc1,nt,i,i,nt,i
COC(=O)c1ccccc1NC(=O)c1nc(-c2ccc(C)cc2)n2c1CCCCC2,i,nt,nt,nt,nt
O=C(O)Cc1ccc(C(=O)c2ccccc2F)s1,i,15.8µM,i,i,5.01µM
CCNc1ncc2nc(CCc3ccccc3)c(=O)n(CCC#N)c2n1,i,nt,nt,nt,?
O=C(CC(c1ccccc1)C1CCCCC1=O)c1ccco1 (centres undefined),i,?,i,i,?
COc1ccc(/C=C(\C#N)C(=O)Nc2cc(S(=O)(=O)N3CCOCC3)ccc2N2CCCC2)cc1,i,13µM,i,i,10µM
SMILES,LMNA splice mod,HPGD inh,Luc counter,PNC assembly inh,ALDH1A1 inh
COc1ccc(C(=O)CSc2nnc(-c3ccc(S(=O)(=O)N4CCOCC4)cc3)o2)cc1,i,i,i,i,0.501µM
CCCCNc1c([N+](=O)[O-])c(=O)n(C)c2ccccc12,i,nt,i,nt,i
O=C(c1ccncc1)N1CCC2(CC1)CN(c1ccccc1)C2,nt,i,i,nt,?
CCC1C/C(=C\c2cccnc2)C(=O)/C(=C/c2cccnc2)C1 (centres undefined),?,i,i,-125,?
Cc1cccc(-c2noc(-c3cc4ccccc4oc3=O)n2)c1,i,?,i,-106,?
O=C(NNc1ccc([N+](=O)[O-])cc1)c1ccccc1Cl,nt,nt,i,nt,i
CS(=O)(=O)N1CCC[C@@]2(CCN(C(=O)Nc3ccccc3)C2)C1,nt,i,i,nt,i
CCOc1ccc(CNC(=O)c2cnc(SC)nc2C)cc1,i,nt,nt,nt,nt
S=c1[nH]nc(-c2ccc3ccccc3n2)n1-c1ccc2ncccc2c1,i,13µM,i,i,i
